Test results reported in PubChem BioAssay (NCATS).
Values without a mark were called inactive. Inconclusive results are not listed. Entries that show only a call come without a potency. Activity calls are given as the source filed them. Unless noted, the call rests on the fitted dose curve; in most records, active means well fitted curve in the direction sought with a large enough effect; inconclusive means small, poorly fitted or top-dose-only effect, or another doubt; inactive means no such curve, though single readings can be large; an effect the other way counts as inactive or inconclusive.

Assays:
[1] = qHTS for inhibitors of adenylyl cyclases using a fission yeast platform: a pilot screen against the NCATS LOPAC library (AID 1347410)
How it was run: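 Read-out: fbp1-GFP fluorescence by laser scanning cytometry (488 nm laser), a gain of signal when AC/cAMP-PKA signalling is inhibited. Strain CHP2027 expressing AC9, GNAS and PDE4D2; compounds at up to 57 µM; 18 h, 30C.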

[2] = qHTS to identify inhibitors of the type 1 interferon - major histocompatibility complex class I in skeletal muscle: primary screen against the NCATS Mechanism Interrogation Plate v5.0 (MIPE) Libary (AID 1347411); further: nearly all actives have a fitted effect of over 65% in size
How it was run: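 IFN-beta-driven (4 ng/ml) HLA-B-HiBit expression in CRISPR-tagged C25cl48 myoblasts; compounds 11-pt, 1:3, max 46 uM, 24 hr exposure; lytic NanoLuc complementation luminescence.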

[3] = Validation qHTS assay for inhibitors of Activation Induced Cytidine Deaminase (AID): UDG Counterscreen signal (AID 1347427)
How it was run: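 Fluorescence at 560 nm excitation, 665 nm emission reports UDG signal after 250 mM NaOH (2x) addition and 30 min. Enzymes (AID 1 uM, UDG 2 U/mL, at 4/3x) preincubated 10 min with compound, then 4 h with 4x 250 nM DJC20/DJC23 substrate at room temperature.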

[4] = molecular target: Single-stranded DNA cytosine deaminase (Homo sapiens) (UniProt Q9GZX7); test: Validation qHTS assay for inhibitors of Activation Induced Cytidine Deaminase (AID): AID signal (AID 1347429)
Sequence of Single-stranded DNA cytosine deaminase (Homo sapiens) (Q9GZX7 whole entry, looked up): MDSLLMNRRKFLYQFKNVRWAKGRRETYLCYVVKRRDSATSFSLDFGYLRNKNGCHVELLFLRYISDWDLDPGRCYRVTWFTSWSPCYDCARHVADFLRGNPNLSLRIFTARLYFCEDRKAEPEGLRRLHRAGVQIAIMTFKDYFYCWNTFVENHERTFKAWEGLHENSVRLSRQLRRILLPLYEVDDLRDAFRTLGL
How it was run: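 Compounds (up to 114 uM final) are tested against AID plus UDG using DJC20/DJC23 FRET substrate. Reactions incubate 4 hr at room temperature, receive NaOH for 30 min, and are read at Ex 540/Em 590 nm.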

[5] = Primary qHTS for inhibitors of La Crosse Virus (LACV) - induced cell death in SH-SY5Y cells (AID 1508616); further: potency means the concentration at half of the fitted maximal effect
How it was run: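 Screening measures cell viability in LACV-infected SH-SY5Y cultures. Compound was added before virus (0.01 MOI), and ATP was detected by luminescence 6 days later.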

[6] = molecular target: Calcium and integrin-binding protein 1 (Homo sapiens) (UniProt Q99828); test: Validation qHTS for Identification of Calcium Integrin Binding protein 1 (CIB1) Competitor (AID 1508618)
Sequence of Calcium and integrin-binding protein 1 (Homo sapiens) (Q99828 whole entry, looked up): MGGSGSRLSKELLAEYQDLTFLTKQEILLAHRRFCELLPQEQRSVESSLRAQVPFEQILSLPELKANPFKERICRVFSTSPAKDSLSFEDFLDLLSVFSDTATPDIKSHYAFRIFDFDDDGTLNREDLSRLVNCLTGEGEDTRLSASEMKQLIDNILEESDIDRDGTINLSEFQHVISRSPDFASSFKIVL
How it was run: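 CIB1-GST (1 uM final) in 5 mM HEPES pH 7.4, 125 mM NaCl, 5 mM CaCl2, 0.01% Tween20 was preincubated 15 min at room temperature with compound (up to 114 uM), then FITC-alphaIIb peptide (100 nM) added for 15 min; fluorescence polarization read.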

Papain (Carica papaya) = Papain (Carica papaya) (UniProt P00784); test: Primary qHTS assay for inhibitors of the protease papain (AID 1645873);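 further: papain turnover of Z-FR-AMC read as the AMC fluorescence gain over 10 min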; further: potency means the concentration at half of the fitted maximal effect
Sequence of Papain (Carica papaya) (P00784 whole entry, looked up, the tested form may be a part): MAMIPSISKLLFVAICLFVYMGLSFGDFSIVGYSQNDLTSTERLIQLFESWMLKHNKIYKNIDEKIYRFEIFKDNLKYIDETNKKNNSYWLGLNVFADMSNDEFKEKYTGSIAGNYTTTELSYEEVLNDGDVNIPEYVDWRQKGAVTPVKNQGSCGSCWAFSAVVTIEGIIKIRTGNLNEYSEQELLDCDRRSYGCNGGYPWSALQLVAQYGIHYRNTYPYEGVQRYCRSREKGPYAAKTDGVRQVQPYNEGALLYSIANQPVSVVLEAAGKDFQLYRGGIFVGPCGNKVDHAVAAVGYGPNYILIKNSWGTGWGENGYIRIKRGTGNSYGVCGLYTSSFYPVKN

[7] = Primary qHTS for inhibitors of nuclear receptor binding SET domain protein 2 (NSD2) in an isogenic RCH-ACV NSD2 p.E1099K mutant (9B) (AID 1645876); further: nearly all actives have a fitted effect of over 70% in size; further: potency means the concentration at half of the fitted maximal effect
[8] = Primary qHTS for small molecule stabilizers of the endoplasmic reticulum resident proteome: Secreted ER Calcium Modulated Protein (SERCaMP) assay (AID 1508630)
How it was run: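 The SH-SY5Y reporter protocol was run at 3 concentrations up to 38.3 uM (primary) or 11 concentrations (follow-up): 16 h compound, 100 nM thapsigargin for 4 h, then extracellular luciferase luminescence.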

[9] = molecular target: Cytochrome P450 2D6 (Homo sapiens) (UniProt P10635); test: Cytochrome P450 family 2 subfamily D member 6 (CYP2D6) small molecule antagonists: luciferase biochemical (cell-free) qHTS assay (AID 1645840; active means well fitted curve in the direction sought with a large enough effect in the repeat runs; an effect the other way counts as inactive or inconclusive; further: potency means the concentration at half of the fitted maximal effect; nearly all actives have a fitted effect of over 55% in size)
Sequence of Cytochrome P450 2D6 (Homo sapiens) (P10635 whole entry, looked up): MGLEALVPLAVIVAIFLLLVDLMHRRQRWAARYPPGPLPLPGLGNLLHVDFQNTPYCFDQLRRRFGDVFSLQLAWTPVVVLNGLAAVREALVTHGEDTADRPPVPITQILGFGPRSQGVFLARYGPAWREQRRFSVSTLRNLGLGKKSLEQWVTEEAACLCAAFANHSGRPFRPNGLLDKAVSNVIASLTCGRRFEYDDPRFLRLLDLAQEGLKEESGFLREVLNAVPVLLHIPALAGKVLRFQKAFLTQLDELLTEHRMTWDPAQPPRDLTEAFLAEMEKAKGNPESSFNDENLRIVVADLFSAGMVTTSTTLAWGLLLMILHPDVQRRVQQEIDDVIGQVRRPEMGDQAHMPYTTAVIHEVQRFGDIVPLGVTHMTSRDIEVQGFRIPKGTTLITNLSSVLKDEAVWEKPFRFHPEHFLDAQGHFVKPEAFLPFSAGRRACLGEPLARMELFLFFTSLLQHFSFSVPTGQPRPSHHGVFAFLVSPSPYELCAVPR
How it was run: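 P450-Glo CYP2D6 system: proluciferin substrate converted by enzyme to luciferin, read by luminescence proportional to activity. Enzyme-substrate mix with compound 10 min at room temperature, then NADPH regeneration 1 h before detection reagent.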

[10] = Cell Viability qHTS for small molecule stabilizers of the endoplasmic reticulum resident proteome (AID 1508629); conditions: cell viability counter-screen, 100 nM thapsigargin for final 4 h;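 further: human SH-SY5Y neuroblastoma cells carrying the GLuc-SERCaMP reporter; compound exposure about 46 h in total before the viability read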
[11] = molecular target: Calcium and integrin-binding protein 1 (Homo sapiens) (UniProt Q99828); test: Primary qHTS for Identification of Calcium Integrin Binding Protein 1 (CIB1) Competitor (AID 1508620);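 further: GST tagged CIB1 binding a fluorescein labelled alphaIIb integrin peptide tracer; top concentration of the series differs between compounds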
How it was run: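 Fluorescence polarization competition: CIB1-GST (1 uM final) preincubated with compound 15 min at room temperature, then FITC-labeled alphaIIb peptide (100 nM final) added for another 15 min. Polarization read at Ex 480/Em 540.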

Row | Compound | outcome [1] | Potency [2] | Potency [3] | Potency [4] | Potency [5] | outcome [6] | Potency (Papain (Carica papaya)) | Potency [7] | Potency [8] | Potency [9] | max response [10] [%] | Potency [11]
1 | CCN1/C(=C/C(C)=O)Sc2ccc(OC)cc21 | inactive | inactive | inactive | inactive | inactive | inactive | inactive | inactive | – | – | – | –
2 | O=C1NC(=O)/C(=C/c2ccc3nccnc3c2)S1 | inactive | inactive | inactive | inactive | inactive | – | inactive | inactive | – | – | – | –
3 | O=C1/C(=C/c2ccsc2)CC/C1=C\c1cccs1 | inactive | – | inactive | inactive | inactive | inactive | – | – | inactive | – | – | –
4 | Oc1cc(O)cc(/C=C/c2ccc(O)c(O)c2)c1 | inactive | inactive | inactive | inactive | 3.16 µM (active) | – | 22.4 µM (active) | 6.51 µM (active) | – | – | – | –
5 | CN(C)c1ccc(/C=C2\C(=O)Nc3ccccc32)cc1 | inactive | – | inactive | inactive | inactive | inactive | inactive | – | inactive | – | – | –
6 | CC(=O)SCC[N+](C)(C)C | inactive | – | inactive | inactive | inactive | inactive | inactive | – | inactive | – | – | –
7 | S=C(S)OC1CC2CC1C1CCCC21 (centres undefined) | inactive | – | inactive | inactive | inactive | inactive | inactive | – | inactive | – | – | –
8 | NCCSSCCN | inactive | – | inactive | inactive | inactive | inactive | inactive | – | inactive | – | – | –
9 | O=C(Nc1ccc2c(c1)CCN(Cc1ncn[nH]1)C2)c1ccccc1-c1ccc(C(F)(F)F)cc1 | inactive | inactive | – | – | – | inactive | inactive | inactive | – | 0.12 µM (active) | – | –
10 | CCCN(CC1CC1)c1nc(C)nc(Nc2c(Cl)cc(Cl)cc2Cl)c1Cl | inactive | – | inactive | inactive | inactive | inactive | inactive | – | inactive | – | 17.8 | –
11 | CCCCCCCCCCCCCCCC(=O)OC(CC(=O)O)C[N+](C)(C)C (centres undefined) | inactive | – | inactive | inactive | inactive | inactive | inactive | – | inactive | – | – | –
12 | O=P(O)(O)C(Cl)(Cl)P(=O)(O)O | inactive | – | inactive | inactive | inactive | inactive | inactive | – | inactive | – | – | –
13 | NC(CCCP(=O)(O)O)C(=O)O (centres undefined) | inactive | – | inactive | inactive | inactive | inactive | inactive | – | inactive | – | – | –
14 | O=S(=O)(c1cccc2c(I)cccc12)N1CCCNCC1 | inactive | inactive | inactive | inactive | – | inactive | inactive | – | – | – | – | –
15 | COc1ccc(/C=C/C(=O)Nc2ccccc2C(=O)O)cc1OC | inactive | inactive | inactive | inactive | inactive | – | – | inactive | – | – | – | inactive
16 | Cc1ccc(S(=O)(=O)/C=C/C#N)cc1 | inactive | – | inactive | inactive | 1.41 µM (active) | inactive | inactive | – | inactive | – | – | –
17 | CN1CCc2cccc3c2C1Cc1ccc(O)c(O)c1-3 (centres undefined) | inactive | – | inactive | inactive | inactive | inactive | – | – | inactive | – | – | –
18 | C[N+](C)(C)CCOP(=O)(O)OP(=O)([O-])OC[C@H]1O[C@@H](n2ccc(N)nc2=O)[C@H](O)[C@@H]1O | inactive | – | inactive | inactive | inactive | inactive | inactive | – | inactive | – | – | –
19 | CNC(=O)[C@H]1O[C@@H](n2cnc3c(NCc4ccc(N)cc4)ncnc32)[C@H](O)[C@@H]1O | inactive | – | inactive | inactive | inactive | inactive | inactive | – | inactive | – | – | –

Row | Compound | outcome [1] | Potency [2] | Potency [3] | Potency [4] | Potency [5] | outcome [6] | Potency (Papain (Carica papaya)) | Potency [7] | Potency [8] | Potency [9] | max response [10] [%] | Potency [11]
20 | CC[C@@H](C)[C@H]1O[C@]2(CC[C@H]1C)C[C@@H]1C[C@@H](CC=C(C)[C@@H](O[C@H]3C[C@H](OC)[C@@H](O[C@H]4C[C@H](OC)[C@@H](O)[C@H](C)O4)[C@H](C)O3)[C@@H](C)C=CC=C3CO[C@@H]4[C@H](O)C(C)=C[C@@H](C(=O)O1)[C@]34O)O2 | inactive | – | inactive | inactive | inactive | inactive | inactive | – | inactive | – | – | –
21 | Nc1nc(Cl)nc2c1ncn2[C@@H]1O[C@H](CO)[C@@H](O)[C@H]1O | inactive | – | inactive | inactive | inactive | inactive | inactive | – | inactive | – | – | –
22 | CC1CN(S(=O)(=O)c2cccc3cnccc23)CCN1 (centres undefined) | inactive | – | inactive | inactive | inactive | inactive | inactive | – | – | – | 32.3 | –
23 | CC(C)(C=O)Cc1cc(C(C)(C)C)c(O)c(C(C)(C)C)c1 | inactive | – | inactive | inactive | inactive | inactive | inactive | – | inactive | – | – | –
24 | NCC1OC(O[C@H]2[C@H](O)[C@@H](OC3C(O)C(N)CC(N)C3OC3OC(CO)C(O)C(O)C3N)O[C@@H]2CO)C(N)C(O)C1O (some centres undefined) | inactive | – | inactive | inactive | inactive | inactive | – | – | inactive | – | – | –
25 | Nc1nc(SCc2ccc([N+](=O)[O-])cc2)c2ncn([C@@H]3O[C@H](CO)[C@@H](O)[C@H]3O)c2n1 | inactive | – | inactive | inactive | inactive | inactive | inactive | – | inactive | – | – | –
26 | CCN(CC)c1ncnc2c1ncn2[C@@H]1O[C@H](COP(=O)(O)OP(=O)(O)C(Br)(Br)P(=O)(O)O)[C@@H](O)[C@H]1O | inactive | – | inactive | inactive | inactive | inactive | inactive | – | inactive | – | – | –
27 | COc1ccccc1CNCCCCCCNCCCCCCCCNCCCCCCNCc1ccccc1OC | inactive | – | inactive | inactive | inactive | inactive | – | – | inactive | – | – | –
28 | COc1cc(SC)ccc1C(=O)N1CCC(Cc2ccccc2)CC1 | inactive | inactive | inactive | inactive | inactive | – | inactive | – | inactive | – | – | –
29 | N#C/C(=C\c1ccc(O)c(O)c1)C(=O)c1ccc(O)c(O)c1 | inactive | – | inactive | inactive | inactive | inactive | – | – | – | – | – | –
30 | CNc1ncnc2c1ncn2[C@@H]1O[C@H](CO)[C@@H](O)[C@H]1O | inactive | – | inactive | inactive | inactive | inactive | inactive | – | inactive | – | – | –
31 | Cc1cc2c(cc1Cl)N(C(=O)Nc1ccc(Oc3cccnc3C)nc1)CC2 | inactive | – | inactive | inactive | inactive | inactive | inactive | – | – | – | – | –
32 | O=[N+]([O-])c1ccc(CSc2ncnc3c2ncn3[C@@H]2O[C@H](CO)[C@@H](O)[C@H]2O)cc1 | inactive | – | inactive | inactive | inactive | inactive | inactive | – | inactive | – | – | –
33 | COc1cccc(C(=O)NCCN2CCN(c3ccc(Cl)cc3)CC2)c1 | inactive | – | inactive | inactive | inactive | inactive | inactive | – | – | – | – | –
34 | NC(=O)C(=O)O | inactive | – | inactive | inactive | inactive | inactive | inactive | – | inactive | – | – | –
35 | CSc1ccccc1N1CCN(CCCCCC(=O)NC2CCCc3ccccc32)CC1 (centres undefined) | inactive | – | inactive | inactive | inactive | inactive | inactive | – | – | – | – | –
36 | NC(N)=NC(=O)c1nc(Cl)c(N2CCCCCC2)nc1N | inactive | – | inactive | inactive | inactive | inactive | inactive | – | – | – | – | –
37 | NCCCCCCCCCCN | inactive | – | inactive | inactive | inactive | inactive | inactive | – | inactive | – | – | –
